Compounds with a hit are over-represented: about 4% of the library has one in this group of screens.
EWS-Fli block: inhibitors of EWS/Fli oncoprotein transcriptional activity; A673 NR0B1-luciferase reporter, viability-normalised; inhibition, % at 12.6 µM; 350,000 compounds, 0.67% hits; AID 651661;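 active = mean inhibition of at least 50% after viability correction, with every replicate also passing that limit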;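 note: firefly luciferase signal divided by Alamar Blue viability fluorescence both relative to DMSO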
MITF TRPM1 inh: inhibitors of MITF-driven TRPM1 promoter in melanoma cells. SK-MEL-5 TRPM1 promoter luciferase, 24 h. inhibition, % at 12.5 µM. 330,000 compounds, 0.83% hits. AID 488899;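 active = mean inhibition across replicates of 60% or more, whatever share of single replicates reaches that level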
Wnt bcat act: Wnt/beta-catenin pathway activation | activation, % at 9.35 µM | 300,000 compounds, 1.2% hits | Wnt/beta-catenin reporter cell assay, activator, plate reader; in the data active = activation above about 30%, passing the limit was not always enough;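 note: 0% = neutral control wells and 100% = positive control wells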
MITF TRPM1 HTS: MITF TRPM1 promoter activation in melanoma cells | activation, % at 12.5 µM | 300,000 compounds, 0.75% hits | SK-MEL-5 TRPM1-promoter luciferase, 24 h; % of positive control, neutral wells = 0;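 active = mean activation of at least 80% with every replicate also reaching 80%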;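 note: 0% = neutral control wells and 100% = parthenolide positive control wells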
PAX8 inh HTS: PAX8 transcriptional activity inhibition | RMG-I TPO-luciferase reporter, SteadyGlo, 24 h | 360,000 compounds, 1.2% hits | inhibition, % at 12.6 µM;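 active = mean replicate inhibition at least 60% with every replicate also reaching 60%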;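 note: luciferase light reporting Pax8 driven TPO promoter activity; plate controls were median of neutral control wells for no effect and mitoxantrone controls for full effect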
esBAF inh: inhibitors of esBAF chromatin remodeling in mouse ES cells | Bmi1-luciferase knock-in reporter, 24 h; 100% = twice the neutral-well signal | reporter increase, % at 12.5 µM | 350,000 compounds, 2% hits; in the data active = activation above about 40%;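 note: 0% = median of the plate's neutral control wells and 100% = double that signal; a rise in the Bmi1 reporter signal indicates esBAF inhibition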
Numbers without * were called inactive; ? = inconclusive; . = no result shown.

SMILES | EWS-Fli block | MITF TRPM1 inh | Wnt bcat act | MITF TRPM1 HTS | PAX8 inh HTS | esBAF inh
COc1ccc(C2/C(=C(/O)c3ccc(C)cc3)C(=O)C(=O)N2c2ccccn2)cc1 (centres undefined) | -15 | -9 | 2 | 12 | -3 | 7
CC1=NOC(=O)/C1=C/c1ccc(O)c(Br)c1 | -4 | 2 | -2 | -4 | 14 | -2
Cc1ccc(-c2ccc(CCC(=O)O)n2NC(=O)c2ccc([N+](=O)[O-])cc2)cc1 | -37 | -2 | 54* | 2 | -2 | -4
COc1ccc2c3c(n(C)c2c1)[C@@H](CO)N(CC1CC1)CC31CN(C(=O)c2ccc(F)cc2)C1 | -5 | . | . | . | . | .
COc1ccc2c3c([nH]c2c1)[C@@H](CO)N(C(=O)c1cnccn1)CC31CCN(C(=O)c2cnccn2)CC1 | 2 | . | . | . | . | .
N#C[C@H]1[C@H](c2ccccc2C2=CCCC2)[C@H](CO)N1C(=O)NC1CCCCC1 | 2 | . | . | . | . | .
CCC(C)(C)c1ccc(OCCCC[n+]2ccccc2)c(C(C)(C)CC)c1 | 27 | 100* | -19 | -99 | 88* | .
Cc1[nH]c2ccccc2c(=O)c1CN(C)Cc1ccccc1 | . | -32 | 2 | 37 | . | 57*
O=C1SCCN1N=Cc1ccc([N+](=O)[O-])o1 | 8 | 66* | 7 | -65 | -1 | -1
CSc1ccc(C(=O)/C=C/c2ccc(N)cc2)cc1 | . | -70 | 67* | 64 | -160 | 66*
O=C(NC1=NCCS1)c1cccc(Br)c1 | -89 | -54 | 42* | . | -106 | 48*
COc1cc(CCC(=O)Nc2ncc(C)s2)cc(OC)c1OC | 0 | -3 | 0 | 5 | -1 | -11
CCC(=O)OCCNc1cc(Sc2nc3ccccc3[nH]2)c2nonc2c1[N+](=O)[O-] | . | 72* | -18 | -73 | 45 | .
O=C(Nc1ccc(F)cc1)c1nc(S(=O)(=O)Cc2ccccc2)ncc1Cl | 56* | 62* | -7 | -62 | 104* | -7
COc1ccc([Si](C)(C)[C@H]2[C@H](CCO)O[C@@]3(C(=O)N(Cc4cccc(NC(=O)[C@H](C)O)c4)c4ccccc43)[C@@H]2C)cc1 | 17 | . | . | . | 86* | .
COCC(=O)Nc1ccc2c(c1)C(=O)N(C)C[C@H](OC)[C@@H](C)CN(Cc1ccncc1)[C@@H](C)CO2 | 16 | . | . | . | -1 | -5
CCCNC(=O)N[C@H]1CC[C@@H](CC(=O)NC2CCCCC2)O[C@@H]1CO | 0 | . | . | . | -11 | -7
O=[N+]([O-])c1ccc(Sc2nnnn2-c2ccccc2)c(Cl)c1 | . | 21 | . | -22 | . | 9
Nc1ccc2nc(C3CCCCC3)[nH]c2c1 | -3 | -8 | -3 | 12 | 3 | 7
Cc1csc(NC(=O)c2sccc2C)n1 | -23 | -22 | 48* | 30 | -74 | 2
C[C@@H]1CCCCO[C@H](CN(C)C(=O)NC2CCCCC2)[C@@H](C)CN([C@@H](C)CO)C(=O)c2cc(NC(=O)Nc3ccc(C(F)(F)F)cc3)ccc2O1 | 9 | . | . | . | 93* | -13
O=C(Nc1cccc(-c2nc3ccccc3s2)c1)c1cc(-n2cnnc2)ccc1Cl | . | -26 | . | 38 | . | 82*
CS(=O)(=O)Nc1ccc2c(c1)[C@@H]1C[C@H](CC(=O)NCc3cccnc3)O[C@H](CO)[C@@H]1O2 | 1 | . | . | . | 12 | 4
CO[C@@H]1CN(C)C(=O)c2ccc(NC(=O)Nc3ccccc3F)cc2OC[C@@H](C)N(C)C[C@@H]1C | -1 | . | . | . | . | 2
C[C@H](CO)N1C[C@H](C)[C@@H](CN(C)Cc2ccc(-c3ccccc3)cc2)Oc2ccc(NC(=O)Nc3ccc4c(c3)OCO4)cc2CC1=O | 3 | . | . | . | 37 | -9
SMILES | EWS-Fli block | MITF TRPM1 inh | Wnt bcat act | MITF TRPM1 HTS | PAX8 inh HTS | esBAF inh
CCN(CC)C(=O)Cn1cc(C(=O)C(=O)NCCCN2CCOCC2)c2ccccc21 | . | -8 | 2 | 7 | 7 | -6
CCCNC(=O)N1CC2(C1)[C@H](c1ccccc1)[C@@H](CO)N2CC1CC1 | -4 | . | . | . | . | .
C[C@@H]1CCCCO[C@H](CN(C)Cc2ccccc2)[C@@H](C)CN([C@H](C)CO)C(=O)c2cc(NC(=O)CCCCCC(=O)Nc3ccccc3N)ccc2O1 | -20 | . | . | . | 14 | .
COC(=O)[C@]12CCCCC=C1N(Cc1ccco1)C(=O)[C@H](CC(=O)N1CCN(C(=O)c3ccco3)CC1)C2 | -4 | . | -1 | . | 85* | .
O=C(NC[C@H]1CC[C@@H]2[C@@H](CN2Cc2ccccc2F)O1)C1CC1 | -2 | . | . | . | -8 | .
CCCCSc1nnc2c(n1)[nH]c1ccccc12 | . | -60 | 62* | 65 | -160 | 36
CCOc1ccc2nc(SCc3ccccc3C#N)sc2c1 | . | -92 | . | ? | . | 61*
CCCCCOc1ccc(CN2CCOCC2)cc1Cl | . | -52 | 14 | . | -176 | 50*
C[C@@H]1CN([C@@H](C)CO)C(=O)Cc2cc(NC(=O)c3ccncc3)ccc2O[C@H]1CN(C)Cc1ccccc1 | 9 | . | . | . | 7 | 3
COCC(=O)N1CC2(CCN(Cc3cncnc3)CC2)c2c(n(C)c3cc(OC)ccc23)[C@H]1CO | 0 | . | . | . | . | .
NC1=C(Br)C(=O)c2ccccc2C1=O | 4 | 71* | 10 | . | 22 | .
CC(=O)Nc1cccc(NC(=O)c2ccc(COc3ccccc3)cc2)c1 | -122 | -155 | -2 | 154* | -206 | 98*
O=C(NCCc1c[nH]c2ccccc12)c1cc(Cl)c2c(c1)OCO2 | -85 | -106 | 36* | 113* | -156 | 47*
CO[C@H]1CN(C)C(=O)c2cc(NC(=O)C3CC3)ccc2OC[C@@H](C)N(CCc2ccccc2)C[C@@H]1C | 5 | . | . | . | 9 | 3
CCSc1ccc(NC(=O)c2cccnc2)cc1 | . | -45 | 37* | . | -56 | 37
C[C@H](CO)N1C[C@H](C)[C@H](CN(C)CC2CCCCC2)Oc2ccc(NC(=O)Nc3ccc(C(F)(F)F)cc3)cc2CC1=O | 2 | . | . | . | 15 | 2
COc1ccc(C(=O)NNC(=O)c2cccc3ccccc23)cc1 | -57 | -34 | 5 | 40 | -50 | 54*
Cc1cccc(NC(=O)Oc2ccc(Cl)c3cccnc23)c1 | -39 | . | 29 | . | -36 | 51*
C[C@H](O)C#Cc1ccc2c(c1)O[C@@H](CN(C)Cc1ccc(-c3ccccc3)cc1)[C@@H](C)CN([C@@H](C)CO)S2(=O)=O | -14 | . | . | . | 89* | 1
CCCC#Cc1cnc2c(c1)C(=O)N([C@@H](C)CO)C[C@H](C)[C@@H](CN(C)C(=O)c1ccc3c(c1)OCO3)O2 | 1 | . | . | . | . | -1
Cc1nc(NC(=O)CCc2ccccc2)sc1C | -66 | -68 | 5 | 66 | -94 | 57*

Screening results as filed in PubChem BioAssay.
